# Screens: PubChem BioAssay, The Scripps Research Institute Molecular Screening Center
# TEAD-YAP block = TEAD-YAP interaction inhibition; HEK-TIYL cells, TEAD-Gal4/YAP UAS-luciferase luminescence; actives 1.4% (n = 640,000); inhibition, % at 9.12 µM; in the data active = inhibition above about 32%;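 note: 0% = median of test compound wells and 100% = reference inhibitor wells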
# FBW7 activator = human FBW7 E3 ligase activation, primary screen; actives 0.13% (n = 650,000); normalized activity (activation), % at 26.1 µM; AID 1259310; AlphaScreen FBW7–phospho-cyclin E peptide binding, activator screen; in the data active = normalized activity above about 1.9%;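 note: purified mutant Fbw7 with reduced substrate affinity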
# MITF primary = inhibitors of human MITF | O75030 | AlphaScreen MITF homodimerization, bead proximity signal | inhibition, % at 2.6 µM | actives 0.91% (n = 650,000) | AID 1259374; in the data active = inhibition above about 50%;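 note: 0% = vehicle wells with protein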
# GPR151 ag = activates the human receptor GPR151; Q8TDV0; PathHunter beta-arrestin GPR151 cells, luminescence; activation, % at 11.2 µM; actives 1% (n = 650,000); in the data active = activation above about 4.9%;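 note: 0% = median of compound wells and 100% = cells with positive control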
# Target sequence (Q8TDV0 whole entry, looked up): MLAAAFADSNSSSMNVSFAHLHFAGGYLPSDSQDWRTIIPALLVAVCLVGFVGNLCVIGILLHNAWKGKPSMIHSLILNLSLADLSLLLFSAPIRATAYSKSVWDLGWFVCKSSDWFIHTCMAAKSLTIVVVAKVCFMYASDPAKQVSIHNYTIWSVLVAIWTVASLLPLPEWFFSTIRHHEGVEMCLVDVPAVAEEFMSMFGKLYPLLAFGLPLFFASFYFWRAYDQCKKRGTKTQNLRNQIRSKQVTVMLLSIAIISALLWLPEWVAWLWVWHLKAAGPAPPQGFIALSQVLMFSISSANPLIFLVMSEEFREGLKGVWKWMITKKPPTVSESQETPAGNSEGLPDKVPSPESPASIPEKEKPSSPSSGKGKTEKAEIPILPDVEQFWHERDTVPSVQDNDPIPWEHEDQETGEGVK
# Numbers without * were called inactive. In the library only some 3.5% were active in any assay of this set; here they are far more common.
SMILES,TEAD-YAP block,FBW7 activator,MITF primary,GPR151 ag
CC(C)(C)CN1CCC(Oc2cccc(C(=O)NCCN3CCCC(O)C3)c2)CC1 (configuration not stated),-3.2,-0.1,6.0,-1.9
Cc1[nH]c2ccc(C(=O)NN)cc2c1C,38.2*,-0.2,-14.2,-0.1
O=[N+]([O-])c1ccccc1S(=O)(=O)N1CCN(Cc2ccsc2)CC1,4.7,-0.2,39.8,0.1
Cc1cc(N2CCCCC2)nc2ccc(NC(=O)c3ccc([N+](=O)[O-])o3)cc12,15.6,0.1,6.0,-1.1
CCCNc1nc(Nc2nccc3ccccc23)nc2c1ncn2-c1ccccc1,6.1,0.0,-2.5,1.7
O=C(O)C1C2CC=CC2c2cc(Cl)cc3c2N1CC1CC=CC31 (configuration not stated),-0.6,2.7*,-2.9,-1.2
CCN(CC)c1ccc(/C=N/Nc2ncnc3nc[nH]c23)cc1,75.7*,-0.2,0.6,-3.2
NC(=O)N/N=C/c1c2ccccc2cc2ccccc12,3.4,2.0*,16.6,1.2
CCOc1ccc(-c2ncccc2O)cc1,-36.6,0.1,17.6,0.3
CC1(c2ccccc2)CC(C)(C)N2C(=O)/C(=C3\SC(=O)NC3=O)c3cccc1c32 (configuration not stated),50.1*,-0.3,2.7,-0.2
COc1ccc(N2C(C(C)=O)=NN(c3ccccc3)C2c2ccccc2OCc2c(Cl)cccc2Cl)cc1 (configuration not stated),44.5*,0.5,2.7,0.5
COc1ccc(CCNc2nc(NC3CCC(O)CC3)nc3c2ncn3-c2ccsc2)cc1 (configuration not stated),48.4*,0.0,20.1,1.5
COc1cc(C2C(C#N)=C(N)Oc3n[nH]c(-c4cccc([N+](=O)[O-])c4)c32)cc(OC)c1OC(C)=O (configuration not stated),-7.7,-0.2,-6.4,-0.9
COc1ccc(-c2ccc(NS(=O)(=O)c3cc(C)cc(C)c3)cc2)nn1,-6.6,1.9*,17.3,0.2
Cc1ccc(C(=O)NCCOc2ccccc2)cc1,72.8*,0.2,3.1,-6.0
FC(F)(F)c1ccc(Cn2cnc3c(NC4CC4)nc(-c4csc5ccccc45)nc32)cc1,-6.5,0.3,4.1,0.9
CCOC(=O)c1c(C)[nH]c(C(=O)N/N=C\c2cccc(OC)c2)c1C,45.7*,0.0,-2.3,0.7
CC1=CCC2C(=O)N(Cc3ccccc3)C(=O)C2C1 (configuration not stated),1.1,0.1,-34.0,0.7
COc1ccc(-c2cnnc(NCCc3nc(C)c(C)s3)n2)cc1,-6.8,0.1,2.7,-0.2
COc1cccc(C(=O)NCC2CCCN(C3CCC3)C2)c1OC (configuration not stated),10.8,0.1,4.5,4.7
COc1cccc2cc(C(=O)C[n+]3ccccc3)c(=O)oc12,10.1,-0.1,35.3,4.1
CCN(CC)C(=O)C1CCCN(c2nc3ncnc(Nc4ccc(N5CCOCC5)cc4)c3[nH]2)C1 (configuration not stated),43.8*,-0.2,-4.1,-3.3
CC(C)CC(NS(=O)(=O)c1ccc2c(c1)oc(=O)n2C)C(=O)NC1CCCCC1 (configuration not stated),12.1,0.9,9.8,0.5
Nc1nonc1C(=O)N/N=C/c1cc(Cl)cc(Cl)c1O,9.4,-0.9,68.2*,2.1
Cc1ccc(C(=O)Nc2sc(C)c(C)c2C(=O)O)cc1,48.6*,0.0,-4.0,-2.0
SMILES,TEAD-YAP block,FBW7 activator,MITF primary,GPR151 ag
Cc1ccccc1N1CCN(CC(O)COc2ccc(OCC(O)CN3CCN(c4ccccc4C)CC3)cc2)CC1 (configuration not stated),7.5,-0.1,-1.2,-0.6
Cc1ccc(C(=O)Nc2sc3c(c2C#N)CCC3)cc1,-9.4,0.2,-5.6,0.0
CC(=O)Nc1ccc(Nc2ncnc3nc(Nc4ccc(N5CCOCC5)cc4)[nH]c23)cc1,0.1,-0.1,10.3,0.7
CCOCc1cc(CN2CCCCC2)c(O)c2ncccc12,27.0,-1.2,103.2*,-1.3
O=C(NCc1ccc(C(F)(F)F)nc1)c1ccc2cncc(-c3ccccc3)c2n1,48.7*,-0.2,12.8,1.5
CN1C(=O)C(C)(C)COc2cc(NC(=O)Nc3ccc4c(c3)OCO4)ccc21,-55.1,-0.5,8.0,-0.9
Cc1ccc2cc3cc(C(=O)N4CCN(C)CC4)oc3nc2c1,45.2*,0.0,-22.0,1.2
CCCNc1nc(Nc2ccncn2)nc2nc[nH]c12,35.8*,0.5,15.7,-0.5
COc1ccc2cc(S(=O)(=O)n3cnc4cc(C)c(C)cc43)ccc2c1,67.0*,0.1,11.2,0.7
O=C(CSc1nc2ccccc2c(=O)n1Cc1ccccc1)Nc1cccc(C(F)(F)F)c1,-1.6,0.1,-2.5,-1.4
